From PubChem BioAssay
Calls of active or inactive are those of the source.

Assays:
[1] = tested on: Human papillomavirus type 1a protein E7 (residues 44-93); assay: HPV1a E7 fragment binders on microarrays, primary screen, biochemical, small-molecule microarray, residues 44-93, 635 nm fluorescence (AID 1108); conditions: small-molecule microarray binding, fluorescence 635 nm; higher = more signal;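 note: E7 fragment applied at 1 µg/mL in TBST for 1 h at 4 C; score combines spot fluorescence with its signal to noise ratio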
[2] = modulators of HCV replicon luciferase signal, primary screen, HCV replication inhibitor project, Huh7 cells, luciferase reporter (AID 1109); conditions: 48 h, higher = more signal;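 note: huh7 hepatoma cells harbouring a luciferase neomycin HCV replicon reporter; luciferase luminescence as measure of HCV replicon replication; test concentration not given here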
[3] = target: Left-right determination factor 2 (Homo sapiens) (UniProt O00292); assay: LEFTY2 binders on small-molecule microarrays, primary screen, biochemical, small-molecule microarray, 635 nm fluorescence scan (AID 1110); conditions: LEFTY2 binding, higher = more signal
Sequence of Left-right determination factor 2 (Homo sapiens) (O00292 whole entry, looked up): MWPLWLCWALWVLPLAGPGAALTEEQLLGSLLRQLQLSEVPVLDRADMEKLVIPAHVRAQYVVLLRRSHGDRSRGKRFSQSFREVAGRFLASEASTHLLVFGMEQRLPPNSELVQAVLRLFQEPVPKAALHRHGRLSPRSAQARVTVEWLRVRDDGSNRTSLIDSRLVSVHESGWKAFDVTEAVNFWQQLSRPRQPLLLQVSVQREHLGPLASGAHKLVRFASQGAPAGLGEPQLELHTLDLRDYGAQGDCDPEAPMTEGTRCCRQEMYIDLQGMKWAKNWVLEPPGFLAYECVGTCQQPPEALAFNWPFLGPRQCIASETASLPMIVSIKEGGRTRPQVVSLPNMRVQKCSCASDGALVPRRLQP

[4] = target: Calmodulin-1 (Homo sapiens) (UniProt P0DP23); assay: CALM1 binders on microarrays, EGTA buffer, profiling panel, biochemical, small-molecule microarray, Cy5-labelled CALM1 (AID 1111); conditions: Cy5-CALM1 binding fluorescence, higher = more signal;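 note: labelled calmodulin applied in Tris saline Tween buffer holding calcium plus EGTA and DTT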
[5] = target: Calmodulin-1 (Homo sapiens) (UniProt P0DP23); assay: calcium-bound CALM1 binders on microarrays, profiling panel, artefact control for SMM control-protein annotation, biochemical, small-molecule microarray, Cy5-labelled CALM1, plus calcium (AID 1112); conditions: Cy5-CALM1 binding fluorescence, higher = more signal;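 note: score merges spot fluorescence with signal to noise from triplicate slides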
[6] = small-molecule microarray binders of probe aWnt5a, primary screen, biochemical, biotinylated probe, 635/667 nm fluorescence (AID 1113); conditions: higher = more signal;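 note: score merges 667 nm fluorescence intensity with signal-to-noise per printed feature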
[7] = small-molecule microarray binders of probe aShh, primary screen, biochemical, biotinylated probe, 635/667 nm fluorescence (AID 1114); conditions: higher = more signal;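 note: probe is biotin-labelled aShh protein from a stem cell growth factor screen; measures binding of labelled protein to compounds printed on the slide; score merges feature fluorescence at 667 nm with signal-to-noise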
[8] = small-molecule microarray binders of probe aNog, primary screen, biochemical, biotinylated probe, 635/667 nm fluorescence (AID 1115); conditions: higher = more signal;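 note: probe is biotinylated aNog protein used at 0.15 µg/mL for 1 h at 4 C; z-score combines 667 nm fluorescence of each spot with its signal to noise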
[9] = target: Torsin-1A-interacting protein 1 (Homo sapiens) (UniProt Q5JTV8); assay: LAP1 binders from COS7 cell lysate, primary screen, small-molecule microarray, 635/667 nm fluorescence (AID 1116); conditions: COS7-hLAP1 lysate binding, 635 nm fluorescence, higher = more signal
Sequence of Torsin-1A-interacting protein 1 (Homo sapiens) (Q5JTV8 whole entry, looked up): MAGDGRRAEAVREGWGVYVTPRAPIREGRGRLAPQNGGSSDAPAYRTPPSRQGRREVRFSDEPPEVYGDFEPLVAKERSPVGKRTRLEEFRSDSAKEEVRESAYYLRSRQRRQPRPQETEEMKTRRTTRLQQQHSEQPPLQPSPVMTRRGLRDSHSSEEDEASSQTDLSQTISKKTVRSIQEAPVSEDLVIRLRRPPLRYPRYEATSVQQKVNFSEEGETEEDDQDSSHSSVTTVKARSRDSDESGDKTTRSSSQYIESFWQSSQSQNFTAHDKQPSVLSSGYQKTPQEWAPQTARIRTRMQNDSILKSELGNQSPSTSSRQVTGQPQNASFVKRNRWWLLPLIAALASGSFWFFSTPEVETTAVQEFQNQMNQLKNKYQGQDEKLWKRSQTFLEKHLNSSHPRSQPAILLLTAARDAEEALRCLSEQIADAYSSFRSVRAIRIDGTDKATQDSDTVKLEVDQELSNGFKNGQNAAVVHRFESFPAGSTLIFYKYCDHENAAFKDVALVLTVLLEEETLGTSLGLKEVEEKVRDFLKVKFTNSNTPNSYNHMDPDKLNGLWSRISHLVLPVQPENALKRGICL

[10] = target: Alpha-bungarotoxin (Bungarus multicinctus) (UniProt P60615); assay: alpha-bungarotoxin binders on microarray, profiling panel, artefact control for SMM control protein annotation, biochemical, small-molecule microarray, Alexa647 label, 635/667 nm fluorescence (AID 1117); conditions: alpha-BTX-A647 binding fluorescence, higher = more signal
Sequence of Alpha-bungarotoxin (Bungarus multicinctus) (P60615 whole entry, looked up): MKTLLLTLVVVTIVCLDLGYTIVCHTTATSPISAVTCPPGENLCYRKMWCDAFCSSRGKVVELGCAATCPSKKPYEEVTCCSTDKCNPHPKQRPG

Albumin (Bos taurus) = Albumin (Bos taurus) (UniProt P02769); assay: bovine serum albumin binders on microarray, profiling panel, artefact control for SMM control protein annotation, biochemical, small-molecule microarray, Alexa647 label, 635/667 nm fluorescence (AID 1118); conditions: BSA-A647 binding, fluorescence 635 nm, higher = more signal;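 note: score merges 667 nm emission intensity and signal-to-noise per printed compound spot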
Sequence of Albumin (Bos taurus) (P02769 whole entry, looked up): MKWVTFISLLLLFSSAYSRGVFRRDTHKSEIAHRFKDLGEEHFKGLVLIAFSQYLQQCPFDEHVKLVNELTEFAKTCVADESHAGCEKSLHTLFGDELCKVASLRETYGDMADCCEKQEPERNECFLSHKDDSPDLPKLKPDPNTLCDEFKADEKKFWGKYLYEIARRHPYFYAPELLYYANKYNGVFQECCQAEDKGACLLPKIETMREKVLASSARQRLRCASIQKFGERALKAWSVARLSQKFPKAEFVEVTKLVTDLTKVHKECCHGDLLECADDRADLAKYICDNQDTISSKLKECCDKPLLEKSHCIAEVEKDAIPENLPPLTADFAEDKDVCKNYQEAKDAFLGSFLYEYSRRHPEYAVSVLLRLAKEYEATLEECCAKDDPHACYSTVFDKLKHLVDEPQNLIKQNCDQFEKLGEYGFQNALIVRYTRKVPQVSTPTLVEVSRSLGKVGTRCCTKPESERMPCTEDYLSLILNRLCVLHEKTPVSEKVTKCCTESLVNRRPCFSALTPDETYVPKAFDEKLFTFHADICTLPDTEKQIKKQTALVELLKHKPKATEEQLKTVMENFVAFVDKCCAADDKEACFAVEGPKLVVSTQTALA

[11] = small-molecule microarray binders of probe aXIP, primary screen, biochemical, NeuroSMM set, 635/667 nm fluorescence (AID 1119); conditions: higher = more signal, called active from +8 up or from −8 down;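 note: probe is the protein aXip251-270 applied at 1 µg/mL to compound-printed slides; binding of probe to printed compounds measured as 667 nm fluorescence plus signal to noise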
[12] = small-molecule binders of probe aNOTCH3, primary screen, biochemical, small-molecule microarray, 635/667 nm fluorescence (AID 1120); conditions: higher = more signal;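 note: probe is a biotin-tagged antibody raised against NOTCH3 rather than NOTCH3 protein; score merges spot fluorescence near 667 nm with spot signal to noise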
[13] = small-molecule binders of probe aNOTCH2, primary screen, biochemical, small-molecule microarray, 635/667 nm fluorescence (AID 1121); conditions: higher = more signal;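 note: score merges feature fluorescence read at 667 nm with its signal to noise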
[14] = target: Carbonic anhydrase 2 (Homo sapiens) (UniProt P00918); assay: CAII small-molecule binders, profiling panel, biochemical, small-molecule microarray, Alexa647-labelled CAII (AID 1122); conditions: CAII-A647 binding fluorescence, higher = more signal
[15] = COS7 lysate on small-molecule microarray, probe aHis, 635 nm (AID 1123); conditions: COS7 cell lysate, fluorescence, higher = more signal;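 note: z-score combines 667nm fluorescence intensity with signal-to-noise per printed compound spot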
[16] = compound binding in COS7 lysate, probe aLAP1, primary screen, cell lysate, small-molecule microarray (AID 1124); conditions: probe aLAP1, fluorescence, higher = more signal;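 note: lysate comes from COS7 cells expressing LAP1 and is applied at 0.3 µg/mL; score merges spot fluorescence near 667 nm with signal-to-noise over triplicate slides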
Sam68 (KHDRBS1) = assay: Sam68 small-molecule binders, primary screen, biochemical, small-molecule microarray, 635 nm fluorescence (AID 1125); conditions: small-molecule microarray binding, higher = more signal;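 note: score merges 667 nm channel intensity with signal to noise over triplicate slides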
[17] = tested on: Chordin-like protein 2 (CHRDL2); assay: CHRDL2 small-molecule binders, primary screen, biochemical, small-molecule microarray, 635 nm fluorescence (AID 1126); conditions: small-molecule microarray binding, fluorescence 635 nm; higher = more signal;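 note: printed compound slides probed with Chrdl2 protein at 4 µg/mL for 1 h at 4 C; score merges 667 nm emission intensity with signal to noise over three replicate slides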
[18] = target: Concanavalin-A (Canavalia ensiformis) (UniProt P02866); assay: ConA small-molecule binders, primary screen, artefact control for SMM control protein annotation, biochemical, small-molecule microarray, Alexa647 label, 635 nm (AID 1127); conditions: ConA-A647 binding fluorescence, higher = more signal;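 note: z combines 667 nm emission intensity with signal-to-noise across three replicate slides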
Sequence of Concanavalin-A (Canavalia ensiformis) (P02866 whole entry, looked up): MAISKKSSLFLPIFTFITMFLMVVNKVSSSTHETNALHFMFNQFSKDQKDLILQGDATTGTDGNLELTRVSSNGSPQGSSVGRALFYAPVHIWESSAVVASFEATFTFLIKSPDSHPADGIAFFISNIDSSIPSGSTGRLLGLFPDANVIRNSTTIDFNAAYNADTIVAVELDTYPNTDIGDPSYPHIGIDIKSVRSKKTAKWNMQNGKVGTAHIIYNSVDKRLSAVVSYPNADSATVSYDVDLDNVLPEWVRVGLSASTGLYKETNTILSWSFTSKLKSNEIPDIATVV

| Structure (SMILES) | composite z-score [1] | z-score [2] | composite z-score [3] | composite z-score [4] | composite z-score [5] | composite z-score [6] | composite z-score [7] | composite z-score [8] | composite z-score [9] | composite z-score [10] | composite z-score (Albumin (Bos taurus)) | composite Z-score [11] | composite z-score [12] | composite z-score [13] | composite z-score [14] | composite z-score [15] | composite z-score [16] | composite z-score (Sam68 (KHDRBS1)) | composite z-score [17] | composite z-score [18] |
| --- | --- | --- | --- | --- | --- | --- | --- | --- | --- | --- | --- | --- | --- | --- | --- | --- | --- | --- | --- | --- |
| C=CCC(OC(C)=O)[C@@H]1[C@@H](N(Cc2cccc3ccccc23)C(=O)c2cccc3ccccc23)c2cc(OCCCO)ccc2N1C(=O)c1ccc2ccccc2c1 (stereo not given in full) | 0.475 | -0.351 | 0.156 | -0.0677 | 0.476 | -0.0748 | 0.0494 | 0.185 | 0.184 | 0.0426 | 0.0949 | 0.128 (inactive) | 0.0676 | -0.0883 | 0.206 | -0.203 | -0.225 | -0.047 | 0.0526 | -0.0264 |
| O=C1C2C=CC(C(O)c3ccc(I)cc3)N(Nc3ccccc3)C2C(=O)N1c1ccccc1 (stereo not given) | 0.898 | 0.0376 | 0.0988 | 2.51 | 1.2 | -0.0399 | 0.184 | 1.4 | 1.83 | 1.71 | 0.778 | 0.284 (inactive) | 0.273 | 0.11 | 0.738 | 2.87 | 0.635 | 1.34 | -0.409 | 1.16 |
| CCOC(=O)C=Cc1cc(F)ccc1O | 0.261 | -1.36 | -0.251 | -0.297 | -0.352 | -0.0462 | 0.0469 | -0.181 | -0.207 | 0.0531 | -0.0584 | -0.276 (inactive) | -0.0324 | -0.0995 | 0.384 | 0.149 | 0.0926 | 0.161 | 0.133 | 0.126 |
| NC(=O)[C@H]1[C@@H]2C(=O)O[C@@H](c3ccccc3)[C@@H](c3ccccc3)N2[C@@H](c2ccc(O)cc2)[C@]12C(=O)Nc1ccccc12 | -0.0092 | -0.449 | -0.194 | -0.408 | 0.517 | -0.0124 | -0.214 | -0.0753 | -0.428 | -1.15 | 0.295 | 0.355 (inactive) | -0.307 | -0.173 | 0.769 | -0.115 | 0.0182 | -0.783 | -1.22 | -0.411 |
| CCOC(=O)C[C@H]1[C@H](OC(=O)c2ccc(C(=O)c3ccccc3)cc2)[C@@H](NC(=O)CC(C)C)c2cc(OCCCO)ccc2N1C(=O)Cc1ccc(OC)cc1 | 1.1 | -2.05 | 0.142 | 1.19 | 0.263 | -0.0852 | -0.238 | 0.0437 | 0.812 | 0.118 | 0.793 | -0.0147 (inactive) | -0.0377 | 0.075 | 0.139 | 1.26 | 0.563 | 0.698 | -0.612 | 0.142 |
| COCCOC(=O)N1C(=O)[C@@]2(c3ccccc31)[C@H](c1ccccc1OCCO)N1[C@H](c3ccccc3)[C@H](c3ccccc3)OC(=O)[C@H]1[C@@H]2C(=O)N1CCCCCCC1 | 1.53 | -3.17 | 1.73 | 2.8 | 1.47 | 1.5 | 3.37 | 3.61 | 5.43 | 3.1 | -0.0233 | 7.47 (inactive) | 2.15 | 1.16 | 0.935 | 4.27 | 1.96 | 1.29 | 1.47 | 0.883 |
| COC(=O)[C@@]1(Cc2ccc(F)cc2)[C@H]2c3cc(C(=O)N(C)C)n(Cc4ccc(O)c(OC)c4)c3C[C@H]2CN1C(=O)c1ccccc1 | 0.347 | -1.05 | -0.0182 | 1.17 | -0.0337 | 0.0776 | 0.207 | -0.186 | -0.105 | 0.412 | 0.862 | -0.136 (inactive) | 0.416 | -0.127 | 0.659 | 1.08 | -0.0606 | 0.607 | -0.109 | 0.862 |
| C[C@]1(C(=O)NCC(F)(F)F)c2ccccc2C(=O)N(Cc2ccccc2)[C@H]1c1ccc(CO)cc1 | -0.0857 | -0.501 | -0.722 | -0.21 | 0.799 | -0.287 | -0.147 | -0.0799 | 0.015 | -0.553 | -1.14 | -0.222 (inactive) | -0.221 | -0.123 | 0.448 | -0.145 | 0.498 | -1.22 | -1.7 | 0.0038 |
| CC(C)C[C@@H]1NC(=O)CNC(=O)[C@@]23C(=O)N[C@@H](Cc4ccccc4)C2[C@H](C)[C@@]2(C)O[C@H]2C3/C=C/C/C=C\CNC1=O (stereo not given in full) | 1.39 | -0.275 | 0.6 | -0.263 | -0.825 | -0.147 | -0.388 | -0.177 | 0.625 | 0.985 | -0.007 | 0.692 (inactive) | 0.0026 | -0.102 | 0.461 | 0.718 | 0.461 | 1.29 | 0.764 | -0.404 |
| CCCCNC(=O)c1ccc(C#C[Si](C(C)C)(C(C)C)C(C)C)c(OC(C)=O)c1 | 1.09 | -1.13 | 0.785 | 0.367 | -0.48 | -0.0977 | -0.2 | -0.216 | 0.15 | 2.24 | -0.154 | 0.168 (inactive) | 0.089 | -0.117 | 0.925 | 0.1 | -0.18 | 0.823 | 1.33 | 0.94 |
